Structures are written as SMILES. Where “and” joins values, the source holds several entries; their conditions need not be identical. Equal values may be shown once. Results filed as inconclusive are left out. Where a structure was tested more than once in an assay, its records may differ in their call. Calls of active or inactive are those of the source. Unless noted, the call rests on the fitted dose curve; in most records, active means well fitted curve in the direction sought with a large enough effect in the repeat runs; inconclusive means weak or mixed curves; inactive means no such curve, though single readings can be large; an effect the other way counts as inactive or inconclusive.

A short description of assay [1]: qHTS assay to identify small molecule agonists of H2AX - cell viability counter screen (AID 1224847; calls by dose curve;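 further: wild-type CHO-K1 cells; top concentration of the series differs between compounds; nearly all actives have a fitted effect of over 30% in size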). The procedure, abridged: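 For this counter screen, overnight-attached CHO-K1 cells received test compounds (15 concentrations, 0.76% DMSO final); 3 hr later at 37C, CellTiter-Glo reagent was added and luminescence recorded after 30 min at room temperature.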
The nature of assay [2]: qHTS RealTime-Glo MT Cell Viability Assay in HepG2 cells - 24 hour (AID 1224867). Further: nearly all actives have a fitted effect of over 50% in size. The procedure, abridged:
(§1)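 Luminescence read-out: viable HepG2 cells reduce a prosubstrate to a NanoLuc substrate, giving a signal proportional to live cell number. Reads taken at 0, 8, 16, 24, 32 and 40 h of compound exposure at 37 C.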
Background: In qHTS, concentration-response curves come from the screen itself.

The nature of assay [3]: qHTS RealTime-Glo MT Cell Viability Assay in HEK293 cells - 32 hour (AID 1224868). Further: top concentration of the series differs between compounds; nearly all actives have a fitted effect of over 50% in size. The procedure, abridged:
(§2)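 Nonlytic real-time viability readout: viable cells convert prosubstrate to NanoLuc substrate, giving luminescence proportional to live cell number. HEK293, 600 cells/well, compound added after 5 h, continuous culture at 37 C.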

Assay [4] in a line: A CellTox Green Cytotoxicity Assay to monitor cytotoxicity in HEK293 cells - 0 hour (AID 1224869). Further: nearly all actives have a fitted effect of over 50% in size. The procedure, abridged: (§3)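 Fluorescence from a DNA-binding dye excluded by viable cells was measured repeatedly in the same HEK293 wells (600 cells/well) during continuous compound exposure at 37 C. Each assay gives one read point: 0, 8, 16, 24, 32 or 40 h.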
Assay [5] is described as follows: qHTS RealTime-Glo MT Cell Viability Assay in HepG2 cells - 40 hour (AID 1224870). Further: nearly all actives have a fitted effect of over 50% in size. The procedure, abridged: (§4)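 HepG2 cells (600/well) mixed with RealTime-Glo MT reagent, settled 5 h at 37 C/5% CO2 before compound addition. Nonlytic NanoLuc luminescence from viable-cell prosubstrate reduction read repeatedly during 40 h treatment at 37 C.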
Assay [6] can be described thus: A CellTox Green Cytotoxicity Assay to monitor cytotoxicity in HEK293 cells - 40 hour (AID 1224871). Further: nearly all actives have a fitted effect of over 45% in size. Further: potency means the concentration at half of the fitted maximal effect. The procedure, abridged: as §3
Assay [7] is described as follows: qHTS RealTime-Glo MT Cell Viability Assay in HEK293 cells - 16 hour (AID 1224872). The procedure, abridged: as §2
A short description of assay [8]: qHTS RealTime-Glo MT Cell Viability Assay in HepG2 cells - 8 hour (AID 1224873). Further: nearly all actives have a fitted effect of over 55% in size. The procedure, abridged:
as §4

Assay [9] can be described thus: qHTS RealTime-Glo MT Cell Viability Assay in HEK293 cells - 40 hour (AID 1224874). Further: nearly all actives have a fitted effect of over 50% in size. As to conditions: RealTime-Glo luminescence; max response: stronger effect = lower value. The procedure, abridged: (§5)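 Luminescence, which tracks viable cell number through reduction of the prosubstrate to a NanoLuc substrate, was read over continuous 37 C culture. Cells (600/well) were premixed with reagent and rested 5 h before 23 nL of compound in DMSO was pinned.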

A short description of assay [10]: A CellTox Green Cytotoxicity Assay to monitor cytotoxicity in HEK293 cells - 24 hour (AID 1224875). Further: series mostly up to about 77 µM; nearly all actives have a fitted effect of over 45% in size. The procedure, abridged: as §3
The nature of assay [11]: A CellTox Green Cytotoxicity Assay to monitor cytotoxicity in HepG2 cells - 16 hour (AID 1224876). Further: nearly all actives have a fitted effect of over 45% in size. The procedure, abridged: (§6)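 Real-time cytotoxicity: fluorescence of a cell-impermeant cyanine dye binding DNA of dead HepG2 cells, measured repeatedly (0–40 h) during compound exposure at 37 C. Cells seeded 600/well with reagent, dosed after 5 h.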
The nature of assay [12]: qHTS RealTime-Glo MT Cell Viability Assay in HepG2 cells - 32 hour (AID 1224877). Further: nearly all actives have a fitted effect of over 55% in size. The procedure, abridged: as §1
A short description of assay [13]: A CellTox Green Cytotoxicity Assay to monitor cytotoxicity in HepG2 cells - 24 hour (AID 1224878). Further: nearly all actives have a fitted effect of over 45% in size. The procedure, abridged:
as §6

Assay [14] can be described thus: A CellTox Green Cytotoxicity Assay to monitor cytotoxicity in HepG2 cells - 40 hour (AID 1224879). Further: nearly all actives have a fitted effect of over 40% in size. The procedure, abridged: as §6
Assay [15] is described as follows: qHTS RealTime-Glo MT Cell Viability Assay in HEK293 cells - 0 hour (AID 1224880). The procedure, abridged:
as §5

Assay [16] can be described thus: A CellTox Green Cytotoxicity Assay to monitor cytotoxicity in HEK293 cells - 32 hour (AID 1224881). Further: nearly all actives have a fitted effect of over 40% in size. The procedure, abridged: as §3
Assay [17] in a line: A CellTox Green Cytotoxicity Assay to monitor cytotoxicity in HepG2 cells - 0 hour (AID 1224882). Further: nearly all actives have a fitted effect of over 35% in size. The procedure, abridged: as §6
Assay [18] can be described thus: A CellTox Green Cytotoxicity Assay to monitor cytotoxicity in HepG2 cells - 32 hour (AID 1224883). Further: nearly all actives have a fitted effect of over 50% in size. The procedure, abridged:
as §6
On the % scale 0 is the no-effect control and ±100 the full control effect.

As to `O=c1[nH]c(=O)n([C@H]2CCCO2)cc1F`, the Potency entry in [1], in assay [3], in assay [6], in [7], in assay [10] and in assay [11] was “inactive” in each case. Also, the Potency result in assay [13], in assay [14], in assay [15], in [16] and in [18] was “inactive” in each case. Besides, the outcome in [2], in assay [4], in [5], in assay [8], in assay [12] and in assay [17] was inactive. Also, the max response in [9] was -9.43% (inactive) and 1.8% (inactive).

Turning to `OCc1cccnc1`, the Potency result in assay [1], in [3], in assay [6], in [7], in assay [10] and in assay [11] was “inactive” throughout. The Potency result in assay [13], in assay [14], in [15], in assay [16] and in [18] was “inactive” each time. The outcome in assay [2], in [4], in assay [5], in assay [8], in [12] and in assay [17] was inactive. Also, in assay [9], the max response is -2.21% (inactive) and -1.61% (inactive).

For `C/C=C1/CC2C=CC1C2` (stereo not given), the Potency result in assay [1], in assay [3], in assay [6], in assay [7], in assay [10] and in assay [11] was “inactive” throughout. The Potency result in assay [13], in assay [14], in [15], in assay [16] and in assay [18] was “inactive” throughout. For the same compound, the outcome in [2], in assay [4], in assay [5], in [8], in assay [12] and in [17] was inactive. Further, the max response in [9] was 4% (inactive) and 6.36% (inactive).

In the case of `CCCCCCCC(=O)OC`, the Potency result in [1], in assay [3], in assay [6], in assay [7], in [10] and in assay [11] was “inactive” throughout. Further, the Potency result in assay [13], in [14], in assay [15], in assay [16] and in assay [18] was “inactive” in each case. In addition, the compound was called inactive in assay [2], in assay [4], in assay [5], in assay [8], in assay [12] and in assay [17]. Moreover, the max response in assay [9] was -1.2% (inactive) and 5.05% (inactive).

Turning to `CC1=CC(=O)NS(=O)(=O)O1`, the Potency result in [1], in [3], in assay [6], in [7], in [10] and in [11] was “inactive” in each case. For the same compound, the Potency result in assay [13], in assay [14], in [15], in assay [16] and in [18] was “inactive” in each case. The compound was called inactive in assay [2], in assay [4], in assay [5], in assay [8], in [12] and in assay [17].

`CCCCCC/C(C=O)=C\c1ccccc1`: the Potency entry in assay [1], in assay [3], in [7], in assay [10], in assay [11] and in assay [13] was “inactive” throughout. In addition, the Potency result in [14], in assay [15], in assay [16] and in [18] was “inactive” in each case. Moreover, the compound was classed as inactive in assay [2], in assay [4], in assay [5], in [8], in [12] and in [17]. Besides, the Potency in [6] is 44.1 µM (active) and inactive. In addition, the max response in assay [9] was -10.1% (inactive) and 0.846% (inactive).

With `CC(=O)OCC(=O)[C@@]12N=C(C)O[C@@H]1C[C@H]1[C@@H]3CCC4=CC(=O)C=C[C@]4(C)[C@H]3[C@@H](O)C[C@@]12C`, the Potency result in assay [1], in [3], in assay [6], in assay [7], in assay [10] and in assay [11] was “inactive” in each case. For the same compound, the Potency entry in assay [13], in assay [14], in assay [15], in [16] and in [18] was “inactive” each time. Besides, the call in [2], in assay [4], in assay [5], in [8], in assay [12] and in [17] was inactive.

As for `CC(O)COCC(C)O` (stereo not given), the Potency entry in [1], in assay [3], in assay [6], in assay [7], in assay [10] and in [11] was “inactive” in each case. For the same compound, the Potency entry in [13], in assay [14], in assay [15], in assay [16] and in assay [18] was “inactive” throughout. The compound was classed as inactive in [2], in [4], in [5], in [8], in [12] and in assay [17]. Also, the max response in assay [9] is -1.78% (inactive) and 1.64% (inactive).

As for `CC(c1cc2ccccc2s1)N(O)C(N)=O` (stereo not given), the Potency entry in assay [1], in assay [3], in [6], in [7], in assay [10] and in assay [11] was “inactive” throughout. In addition, the Potency entry in assay [13], in [14], in assay [15], in assay [16] and in [18] was “inactive” in each case. Also, the result in assay [2], in assay [4], in assay [5], in assay [8], in [12] and in assay [17] was inactive. For the same compound, the max response in assay [9] is -14.9% (inactive) and -8.57% (inactive).

Consider `O=C(O)c1cc(C(=O)O)cc(S(=O)(=O)O)c1`, for which the Potency entry in assay [1], in assay [3], in assay [6], in assay [7], in assay [10] and in assay [11] was “inactive” throughout. The Potency entry in [13], in assay [14], in assay [15], in assay [16] and in [18] was “inactive” throughout. Moreover, the compound was classed as inactive in assay [2], in assay [4], in assay [5], in assay [8], in assay [12] and in [17].

As for `NNc1nncc2ccccc12`, the Potency result in assay [1], in assay [6], in assay [10], in assay [11], in [13] and in [14] was “inactive” throughout. For the same compound, the Potency result in [15], in assay [16] and in assay [18] was “inactive” throughout. The outcome in [2], in [4], in assay [5], in assay [8], in assay [12] and in [17] was inactive. Besides, the activity change, negative = cytotoxic in assay [3] is 3.93% [at 15.8 µM] (inactive). Further, in assay [7], the activity change, negative = cytotoxicity was -0.186% [at 15.8 µM] (inactive). In assay [9], the max response is 2.59% (inactive).

In the case of `O=S1(=O)CC=CC1`, the Potency result in assay [1], in assay [3], in [6], in assay [7], in assay [10] and in assay [11] was “inactive” in each case. Further, the Potency result in assay [13], in assay [14], in [15], in assay [16] and in assay [18] was “inactive” throughout. For the same compound, the compound was called inactive in assay [2], in assay [4], in assay [5], in assay [8], in [12] and in assay [17]. Further, the max response in [9] was -4.83% (inactive) and 3.43% (inactive).

As to `CCN(CC)CCCC(C)Nc1ccnc2cc(Cl)ccc12` (stereo not given), the activity change, negative = cytotoxicity was 0.575% [at 14 µM] (inactive) and -2.97% [at 31.6 µM] (inactive) in assay [1]; 1.52% [at 6.97 µM] (inactive) and -6.42% [at 15.8 µM] (inactive) in [2]; -11.3% [at 6.97 µM] (inactive) in assay [7]; -2.92% [at 6.97 µM] (inactive) and -5.73% [at 15.8 µM] (inactive) in [15]. Further, the activity change, negative = cytotoxic in assay [3] is -16.4% [at 6.97 µM] (inactive); in assay [5], -2.02% [at 6.97 µM] (inactive) and -2.98% [at 15.8 µM] (inactive); in assay [12], 11.1% [at 6.97 µM] (inactive) and -5.44% [at 15.8 µM] (inactive). Further, the cytotoxicity in assay [4] was 0.802% [at 6.97 µM] (inactive) and -1.16% [at 15.8 µM] (inactive); in [13] it was -7.44% [at 6.97 µM] (inactive); in assay [17], -5% [at 6.97 µM] (inactive) and 4.14% [at 15.8 µM] (inactive). In addition, the cytotoxicity increase was -14.6% [at 6.97 µM] (inactive) and 9.06% [at 15.8 µM] (inactive) in [6]; -7.78% [at 6.97 µM] (inactive) and 19.1% [at 15.8 µM] (inactive) in assay [11]; -6.76% [at 6.97 µM] (inactive) and 37% [at 15.8 µM] (inactive) in assay [14]; -12.6% [at 6.97 µM] (inactive) and 3.44% [at 15.8 µM] (inactive) in assay [16]; -6.83% [at 6.97 µM] (inactive) in [18]. Further, in [8], the viability change, negative = cytotoxic was -1.01% [at 6.97 µM] (inactive) and -3.34% [at 15.8 µM] (inactive). Also, in [9], the max response was -13.9% (inactive).

These data come from PubChem BioAssay (Tox21).
